# What was measured:
# Conditions in all cases: concentration: 1 μM, replicates: in singlicate; n = 1
# EPHA7 = system: EPHA7
# EPHA8 = system: EPHA8
# EPHB1 = system: EPHB1
# EPHB2 = system: EPHB2
# EPHB3 = system: EPHB3
# EPHB4 = system: EPHB4
# EPHB6 = system: EPHB6
# ERBB2 = system: ERBB2
# ERBB3 = system: ERBB3
# ERBB4 = system: ERBB4
# ERK1 = system: T1, ERK1
# T1 construct: gene MAPK3
# ERK2 = system: T2, ERK2
# T2 construct: gene MAPK1
# ERK3 = system: T3, ERK3
# T3 construct: gene MAPK6
# ERK4 = system: T4, ERK4
# T4 construct: gene MAPK4
# ERK5 = system: T5, ERK5
# T5 construct: gene MAPK7
# ERK8 = system: T6, ERK8
# T6 construct: gene MAPK15
# ERN1 = system: ERN1
# FAK = system: T7, FAK
# T7 construct: gene PTK2
# FER = system: FER
# FES = system: FES
# 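Further: KINOMEscan kinase panel screen.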
SMILES,%Inh (EPHA7) [%],%Inh (EPHA8) [%],%Inh (EPHB1) [%],%Inh (EPHB2) [%],%Inh (EPHB3) [%],%Inh (EPHB4) [%],%Inh (EPHB6) [%],%Inh (ERBB2) [%],%Inh (ERBB3) [%],%Inh (ERBB4) [%],%Inh (ERK1) [%],%Inh (ERK2) [%],%Inh (ERK3) [%],%Inh (ERK4) [%],%Inh (ERK5) [%],%Inh (ERK8) [%],%Inh (ERN1) [%],%Inh (FAK) [%],%Inh (FER) [%],%Inh (FES) [%]
Cl.c1ccc(-c2ccc3c(Nc4ccc5[nH]ccc5c4)ccnc3c2)nc1 [GW440138],3,25,11,0,1,5,79,63,50,44,8,0,0,6,0,0,0,0,0,0
Clc1ccc(-c2nn3ncccc3c2-c2ccnc(Nc3ccc4c(c3)OCCO4)n2)cc1 [GW829116],35,3,18,13,7,0,65,32,8,84,0,12,3,0,0,1,0,0,0,0
COc1cccc(NC(=O)NC2CCN(c3ccnc(Nc4cc(OC)c(OC)c(OC)c4)n3)C2)c1 (centres unmarked) [GSK1379763],6,4,11,8,0,7,94.3,0,0,30,0,0,7,25,0,0,7,0,0,8
c1ccc(-c2cnc3nccnn23)cc1 [AH20685],0,5,0,0,1,0,1,0,0,0,8,0,0,0,0,0,0,0,0,11
Cc1ccc(F)c(C(=O)Nc2cccc(-c3nn4ccccc4c3-c3ccnc(Nc4cccc(F)c4)n3)c2)c1F [GSK361061],41,53,40,0,9,10,94.3,88,25,96.4,26,0,16,21,0,0,25,0,40,0
CCn1c(-c2nonc2N)nc2c(C#CC(C)(C)O)ncc(OCCCCN)c21.O=C(O)C(F)(F)F.O=C(O)C(F)(F)F [GSK507274],0,3,0,0,27,29,6,5,0,41,0,1,6,8,0,10,0,0,0,9
Cc1occc1-c1ncc(OC[C@@H](N)Cc2c[nH]c3ccccc23)cc1-c1ccc2[nH]nc(C)c2c1.O=C(O)C(F)(F)F [GSK682037],6,39,10,0,17,14,0,81,0,47,94.1,82,5,15,0,0,6,40,76,47
Oc1cc(Nc2ccnc3cc(I)ccc23)ccc1F [GW552771],0,49,39,14,4,45,24,22,0,36,0,0,0,0,0,11,0,0,11,0
Cc1ccc(C(=O)N2CC[C@@H](O)C2)cc1-n1c(C)cc(OCc2ccc(F)cc2F)c(Br)c1=O,0,85,84,8,0,0,92,36,0,35,0,0,0,9,0,0,0,0,1,0
COC(=O)Nc1nc2cc(Oc3ccc(NC(=O)Nc4cc(C(F)(F)F)ccc4F)cn3)ccc2[nH]1.Cl.Cl [GW681170],82,98.2,63,78,12,55,86,22,2,2,8,0,0,1,0,95.3,0,0,23,0
CC(=O)N1CCN(c2ccc(Nc3nccc(-c4sc(C(C)C)nc4-c4cccc(NS(=O)(=O)c5cccc(Cl)c5)c4)n3)cn2)CC1 [GSK1660437],0,29,21,0,0,0,97.7,82,92,40,0,98.8,0,0,0,66,44,3,35,0
CSc1cccc2c(-c3ccncn3)c(-c3ccc(F)cc3)nn12 [GW514786],9,26,15,0,4,2,20,34,13,0,14,6,0,5,0,0,12,0,17,0
CNC(=O)c1ccccc1Nc1nc(Nc2ccc(N3CCOCC3)cc2)ncc1Cl.Cl [GSK1576028],88,40,71,23,2,46,95.2,79,0,93.4,59,68,92,64,84,99.5,78,100,97.7,62
Cn1cc(-c2ccc3c(c2)CCN3C(=O)Cc2cccc(F)c2)c2c(N)ncnc21 [GSK2603358],7,11,0,0,13,16,98.7,40,0,12,0,6,0,26,2,0,3,0,35,0
CN1CCN(Cc2cccc(-c3ccc4c(Nc5ccc(Oc6ccccc6)cc5)ccnc4c3)c2)CC1 [GW578342],0,0,25,16,7,10,87,62,99.1,55,4,0,0,9,0,0,11,0,4,4
O=C(Nc1cccc(-c2nn3ccccc3c2-c2ccnc(Nc3cccc(F)c3)n2)c1)c1c(F)ccc(F)c1Cl [GSK357952],11,19,6,0,4,8,48,82,0,76,0,0,0,0,0,20,17,0,45,6
